PubChem BioAssay AID1159580 (chemical genetic matrix, 2015)
In all, about 5,500 compounds went through this assay and about 2,000 (36%) were called active. Inconclusive results (about 18%) are left out. No stated cut-off is given here; in the data, active means normalized growth mostly below about 0.91 (no sharp cut-off); inconclusive means no clear call, values can overlap the other calls; inactive means mostly above about 0.92. The list shows a part of the results.

Assay: chemical genetic growth profiling, strain panel (AID 1159580);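 further: tested at 20 µM; growth read once vehicle control cultures reached saturation at 30 °C; 1 = growth at the plate median or of vehicle wells; lower values mean less growth of the strain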
Details: growth OD

Measured: normalized growth

CC[C@]12CCCN3CCc4c(n(c5ccccc45)C(=O)C1)[C@@H]32
active: S. cerevisiae deletion strains, locus YDR162C, strain NBP2, active compounds read low 0.552 | S. cerevisiae deletion strains, locus YGL248W, strain PDE1, active compounds read low 0.857 | S. cerevisiae deletion strains, locus YHR030C, strain SLT2, active compounds read low 0.885 | S. cerevisiae deletion strains, locus YLR342W, strain FKS1 (second series), active compounds read low 1.21 [resistant]
inactive: S. cerevisiae deletion strains, locus YAL013W, strain DEP1, active compounds read low 0.967 | S. cerevisiae deletion strains, locus YAL021C, strain ccr4, active compounds read low 0.968 | S. cerevisiae deletion strains, locus YAL026C, strain drs2, active compounds read low 1.04 | S. cerevisiae deletion strains, locus YAL030W, strain snc1, active compounds read low 1.01 | S. cerevisiae deletion strains, locus YBL061C, strain skt5, active compounds read low 1.01 | S. cerevisiae deletion strains, locus YBR009C, strain hhf1, active compounds read low 1.01 | S. cerevisiae deletion strains, locus YBR021W, strain FUR4, active compounds read low 1.07 | S. cerevisiae deletion strains, locus YBR023C, strain chs3, active compounds read low 1 | S. cerevisiae deletion strains, locus YBR171W, strain sec66, active compounds read low 0.999 | S. cerevisiae deletion strains, locus YBR229C, strain ROT2, active compounds read low 1.02 | S. cerevisiae deletion strains, locus YBR231C, strain swc5, active compounds read low 1.01 | S. cerevisiae deletion strains, locus YBR279W, strain paf1, active compounds read low 1 | S. cerevisiae deletion strains, locus YCL011C, strain gbp2, active compounds read low 1.01 | S. cerevisiae deletion strains, locus YCL016C, strain dcc1, active compounds read low 0.983 | S. cerevisiae deletion strains, locus YCL029C, strain bik1, active compounds read low 0.989 | S. cerevisiae deletion strains, locus YCL069W, strain vba3, active compounds read low 1 | S. cerevisiae deletion strains, locus YCR088W, strain abp1, active compounds read low 1.01 | S. cerevisiae deletion strains, locus YDL005C, strain med2, active compounds read low 1 | S. cerevisiae deletion strains, locus YDL035C, strain GPR1, active compounds read low 0.941 | S. cerevisiae deletion strains, locus YDL040C, strain nat1, active compounds read low 1 | S. cerevisiae deletion strains, locus YDL074C, strain BRE1, active compounds read low 0.9 | S. cerevisiae deletion strains, locus YDL101C, strain DUN1, active compounds read low 0.977 | S. cerevisiae deletion strains, locus YDL134C, strain PPH21, active compounds read low 0.951 | S. cerevisiae deletion strains, locus YDL185W, strain tfp1, active compounds read low 0.953 | S. cerevisiae deletion strains, locus YDL192W, strain arf1, active compounds read low 0.977 | S. cerevisiae deletion strains, locus YDR001C, strain nth1, active compounds read low 0.998 | S. cerevisiae deletion strains, locus YDR069C, strain doa4, active compounds read low 1.04 | S. cerevisiae deletion strains, locus YDR101C, strain arx1, active compounds read low 0.98 | S. cerevisiae deletion strains, locus YDR137W, strain rgp1, active compounds read low 1.15 | S. cerevisiae deletion strains, locus YDR150W, strain NUM1, active compounds read low 0.988 | S. cerevisiae deletion strains, locus YDR159W, strain sac3, active compounds read low 0.995 | S. cerevisiae deletion strains, locus YDR195W, strain ref2 1.01 | S. cerevisiae deletion strains, locus YDR297W, strain sur2, active compounds read low 1.01 | S. cerevisiae deletion strains, locus YDR318W, strain mcm21, active compounds read low 0.978 | S. cerevisiae deletion strains, locus YDR334W, strain swr1, active compounds read low 1 | S. cerevisiae deletion strains, locus YDR335W, strain msn5, active compounds read low 0.998 | S. cerevisiae deletion strains, locus YDR388W, active compounds read low 0.993 | S. cerevisiae deletion strains, locus YDR392W, strain spt3, active compounds read low 0.804 | S. cerevisiae deletion strains, locus YDR502C, strain sam2, active compounds read low 0.984 | S. cerevisiae deletion strains, locus YEL003W, strain gim4, active compounds read low 1 | S. cerevisiae deletion strains, locus YEL037C, strain rad23, active compounds read low 0.993 | S. cerevisiae deletion strains, locus YEL061C, strain CIN8 (second series), active compounds read low 1 | S. cerevisiae deletion strains, locus YEL061C, strain CIN8, active compounds read low 0.992 | S. cerevisiae deletion strains, locus YER015W, strain faa2, active compounds read low 0.997 | S. cerevisiae deletion strains, locus YER016W, strain bim1, active compounds read low 0.999 | S. cerevisiae deletion strains, locus YER110C, active compounds read low 0.975 | S. cerevisiae deletion strains, locus YER111C, strain swi4, active compounds read low 0.998 | S. cerevisiae deletion strains, locus YER155C, strain BEM2 (second series), active compounds read low 0.976 | S. cerevisiae deletion strains, locus YER155C, strain BEM2, active compounds read low 1.01 | S. cerevisiae deletion strains, locus YER167W, strain BCK2, active compounds read low 1 | S. cerevisiae deletion strains, locus YFR010W, strain ubp6, active compounds read low 1.01 | S. cerevisiae deletion strains, locus YGL078C, strain dbp3, active compounds read low 0.983 | S. cerevisiae deletion strains, locus YGL086W, strain mad1, active compounds read low 0.992 | S. cerevisiae deletion strains, locus YGL167C, strain pmr1, active compounds read low 0.98 | S. cerevisiae deletion strains, locus YGL173C, strain kem1, active compounds read low 1.02 | S. cerevisiae deletion strains, locus YGL227W, strain vid30, active compounds read low 1.01 | S. cerevisiae deletion strains, locus YGL240W, strain doc1, active compounds read low 0.999 | S. cerevisiae deletion strains, locus YGL253W, strain hxk2, active compounds read low 1.03 | S. cerevisiae deletion strains, locus YGR135W, strain pre9, active compounds read low 0.97 | S. cerevisiae deletion strains, locus YGR252W, strain gcn5, active compounds read low 1.03 | S. cerevisiae deletion strains, locus YHR013C, strain ard1, active compounds read low 0.98 | S. cerevisiae deletion strains, locus YHR027C, strain rpn1, active compounds read low 1 | S. cerevisiae deletion strains, locus YHR079C, strain IRE1 (second series), active compounds read low 0.982 | S. cerevisiae deletion strains, locus YHR094C, strain hxt1, active compounds read low 0.99 | S. cerevisiae deletion strains, locus YHR129C, strain ARP1, active compounds read low 0.993 | S. cerevisiae deletion strains, locus YHR142W, strain chs7, active compounds read low 1.01 | S. cerevisiae deletion strains, locus YHR200W, strain rpn10, active compounds read low 0.981 | S. cerevisiae deletion strains, locus YIL066C, strain RNR3, active compounds read low 0.987 | S. cerevisiae deletion strains, locus YIL073C, strain SPO22, active compounds read low 0.692 | S. cerevisiae deletion strains, locus YIL125W, strain kgd1, active compounds read low 0.989 | S. cerevisiae deletion strains, locus YIR030C, strain dcg1, active compounds read low 0.978 | S. cerevisiae deletion strains, locus YJL092W, strain hpr5, active compounds read low 0.997 | S. cerevisiae deletion strains, locus YJL095W, strain BCK1 (second series), active compounds read low 0.996 | S. cerevisiae deletion strains, locus YJL095W, strain BCK1, active compounds read low 0.956 | S. cerevisiae deletion strains, locus YJL115W, strain asf1, active compounds read low 0.994 | S. cerevisiae deletion strains, locus YJL129C, strain trk1, active compounds read low 1.01 | S. cerevisiae deletion strains, locus YJL134W, strain LCB3, active compounds read low 0.993 | S. cerevisiae deletion strains, locus YJL154C, strain vps35, active compounds read low 0.993 | S. cerevisiae deletion strains, locus YJL164C, strain tpk1, active compounds read low 0.984 | S. cerevisiae deletion strains, locus YJL166W, strain qcr8, active compounds read low 1.01 | S. cerevisiae deletion strains, locus YJL168C, strain set2, active compounds read low 0.992 | S. cerevisiae deletion strains, locus YJL187C, strain SWE1 (second series), active compounds read low 0.966 | S. cerevisiae deletion strains, locus YJL187C, strain SWE1, active compounds read low 1.01 | S. cerevisiae deletion strains, locus YJR043C, strain POL32, active compounds read low 0.998 | S. cerevisiae deletion strains, locus YKL009W, strain mrt4, active compounds read low 0.95 | S. cerevisiae deletion strains, locus YKL068W, active compounds read low 0.981 | S. cerevisiae deletion strains, locus YKL085W, strain MDH1 (second series), active compounds read low 0.976 | S. cerevisiae deletion strains, locus YKL085W, strain MDH1, active compounds read low 0.976 | S. cerevisiae deletion strains, locus YKL160W, strain elf1, active compounds read low 0.974 | S. cerevisiae deletion strains, locus YKL190W, strain CNB1, active compounds read low 0.941 | S. cerevisiae deletion strains, locus YKR001C, strain vps1, active compounds read low 0.955 | S. cerevisiae deletion strains, locus YKR026C, strain gcn3, active compounds read low 0.996 | S. cerevisiae deletion strains, locus YKR091W, strain srl3, active compounds read low 0.996 | S. cerevisiae deletion strains, locus YLL001W, strain dnm1, active compounds read low 0.956 | S. cerevisiae deletion strains, locus YLL026W, active compounds read low 0.994 | S. cerevisiae deletion strains, locus YLL041C, strain sdh2, active compounds read low 1.01 | S. cerevisiae deletion strains, locus YLR027C, strain aat2, active compounds read low 1.01 | S. cerevisiae deletion strains, locus YLR039C, strain RIC1, active compounds read low 0.741 | S. cerevisiae deletion strains, locus YLR058C, strain SHM2, active compounds read low 0.991 | S. cerevisiae deletion strains, locus YLR102C, strain apc9, active compounds read low 0.985 | S. cerevisiae deletion strains, locus YLR221C, strain rsa3, active compounds read low 1.04 | S. cerevisiae deletion strains, locus YLR258W, strain gsy2, active compounds read low 1 | S. cerevisiae deletion strains, locus YLR262C, strain YPT6 (second series), active compounds read low 0.991 | S. cerevisiae deletion strains, locus YLR262C, strain YPT6, active compounds read low 0.776 | S. cerevisiae deletion strains, locus YLR268W, strain sec22, active compounds read low 0.971 | S. cerevisiae deletion strains, locus YLR320W, strain mms22, active compounds read low 1 | S. cerevisiae deletion strains, locus YLR330W, strain CHS5, active compounds read low 0.956 | S. cerevisiae deletion strains, locus YLR342W, strain FKS1, active compounds read low 0.999 | S. cerevisiae deletion strains, locus YLR357W, strain rsc2, active compounds read low 0.994 | S. cerevisiae deletion strains, locus YLR370C, strain arc18, active compounds read low 0.996 | S. cerevisiae deletion strains, locus YLR371W, strain rom2, active compounds read low 0.983 | S. cerevisiae deletion strains, locus YLR384C, strain iki3, active compounds read low 1.03 | S. cerevisiae deletion strains, locus YLR418C, strain cdc73, active compounds read low 0.906 | S. cerevisiae deletion strains, locus YML016C, strain PPZ1, active compounds read low 1 | S. cerevisiae deletion strains, locus YML032C, strain rad52, active compounds read low 0.99 | S. cerevisiae deletion strains, locus YML120C, strain ndi1, active compounds read low 0.986 | S. cerevisiae deletion strains, locus YML124C, strain tub3, active compounds read low 0.979 | S. cerevisiae deletion strains, locus YMR058W, strain fet3, active compounds read low 1.01 | S. cerevisiae deletion strains, locus YMR078C, strain ctf18, active compounds read low 0.973 | S. cerevisiae deletion strains, locus YMR125W, strain sto1, active compounds read low 0.994 | S. cerevisiae deletion strains, locus YMR129W, active compounds read low 1 | S. cerevisiae deletion strains, locus YMR205C, strain PFK2, active compounds read low 0.991 | S. cerevisiae deletion strains, locus YMR223W, strain ubp8, active compounds read low 0.968 | S. cerevisiae deletion strains, locus YMR231W, strain pep5, active compounds read low 0.997 | S. cerevisiae deletion strains, locus YMR307W, strain GAS1, active compounds read low 0.685 | S. cerevisiae deletion strains, locus YNL067W, strain RPL9B, active compounds read low 0.906 | S. cerevisiae deletion strains, locus YNL071W, strain lat1, active compounds read low 0.996 | S. cerevisiae deletion strains, locus YNL209W, strain ssb2, active compounds read low 0.983 | S. cerevisiae deletion strains, locus YNL233W, strain BNI4, active compounds read low 0.943 | S. cerevisiae deletion strains, locus YNL248C, strain rpa49, active compounds read low 1.02 | S. cerevisiae deletion strains, locus YNL250W, strain rad50, active compounds read low 0.988 | S. cerevisiae deletion strains, locus YNL271C, strain bni1, active compounds read low 0.978 | S. cerevisiae deletion strains, locus YNL298W, strain CLA4, active compounds read low 0.998 | S. cerevisiae deletion strains, locus YNL307C, strain MCK1, active compounds read low 0.984 | S. cerevisiae deletion strains, locus YNL322C, strain KRE1 (second series), active compounds read low 0.979 | S. cerevisiae deletion strains, locus YNL322C, strain KRE1, active compounds read low 0.983 | S. cerevisiae deletion strains, locus YNR049C, strain mso1, active compounds read low 1.01 | S. cerevisiae deletion strains, locus YNR052C, strain pop2, active compounds read low 0.986 | S. cerevisiae deletion strains, locus YOL012C, strain htz1 0.684 | S. cerevisiae deletion strains, locus YOL147C, strain pex11, active compounds read low 0.989 | S. cerevisiae deletion strains, locus YOR001W, strain rrp6, active compounds read low 1.02 | S. cerevisiae deletion strains, locus YOR061W, strain CKA2, active compounds read low 0.966 | S. cerevisiae deletion strains, locus YOR069W, strain VPS5, active compounds read low 0.987 | S. cerevisiae deletion strains, locus YOR070C, strain gyp1, active compounds read low 1 | S. cerevisiae deletion strains, locus YOR080W, strain dia2, active compounds read low 1 | S. cerevisiae deletion strains, locus YOR083W, strain WHI5, active compounds read low 0.972 | S. cerevisiae deletion strains, locus YOR106W, strain vam3, active compounds read low 0.981 | S. cerevisiae deletion strains, locus YOR136W, strain idh2, active compounds read low 0.977 | S. cerevisiae deletion strains, locus YOR144C, strain elg1, active compounds read low 0.99 | S. cerevisiae deletion strains, locus YOR184W, strain ser1, active compounds read low 0.94 | S. cerevisiae deletion strains, locus YOR265W, strain rbl2, active compounds read low 0.994 | S. cerevisiae deletion strains, locus YOR270C, strain vph1, active compounds read low 1.06 | S. cerevisiae deletion strains, locus YOR290C, strain snf2, active compounds read low 0.98 | S. cerevisiae deletion strains, locus YOR316C, strain cot1, active compounds read low 0.987 | S. cerevisiae deletion strains, locus YPL051W, strain arl3, active compounds read low 0.968 | S. cerevisiae deletion strains, locus YPL078C, strain atp4, active compounds read low 0.969 | S. cerevisiae deletion strains, locus YPL106C, strain sse1, active compounds read low 0.973 | S. cerevisiae deletion strains, locus YPL240C, strain hsp82, active compounds read low 1 | S. cerevisiae deletion strains, locus YPL241C, strain CIN2, active compounds read low 0.991 | S. cerevisiae deletion strains, locus YPR119W, strain clb2, active compounds read low 0.976 | S. cerevisiae deletion strains, locus YPR141C, strain kar3, active compounds read low 0.977 | S. cerevisiae deletion strains, locus YPR163C, strain tif3, active compounds read low 0.988 | S. cerevisiae deletion strains, locus YPR167C, strain met16, active compounds read low 0.974 | S. cerevisiae deletion strains, strain wtn01, active compounds read low 0.973 | S. cerevisiae strains, strain wild type, active compounds read low 0.967
